Bioassay records: PubChem BioAssay, National Center for Advancing Translational Sciences (NCATS)
HepG2 tox – kills HepG2 cells in TGF-b inhibitor counter-screen; HepG2 CAGA-GFP viability, ATP luminescence, 18 h; Potency, µM (highest dose often 46.1 µM), without a hit: at the highest dose activity change, negative = cytotoxicity, most hits filed as cytotoxic; 0.76% of 410,000 active; AID 588856; further: potency means the concentration at half of the fitted maximal effect
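HepG2 CAGA-GFP cells (1000/well, DMEM with 1% FBS) received compound, then TGF-beta at 500 pg/mL final, and were incubated 18 hours at 37 degrees C. Viability was read by CellTiter-Glo luminescence. Media-only wells were set as complete cell-killing and DMSO as no toxicity.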
TDP1 cell CPT – DT40-hTDP1 cell growth loss with CPT | 12% of 420,000 active | AID 686979 | Potency, µM (titrated, usually from 46.2 µM), for the others: top-dose activity change, negative = growth inhibition, actives largely listed as inhibitors | chicken DT40 Tdp1-/-;hTDP1 cells + 20 nM CPT, ATP luminescence, 48 h; further: potency means the concentration at half of the fitted maximal effect; on the % scale 0 is the no-effect control and ±100 the full control effect; nearly all actives have a fitted effect of over 55% in size
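Cell growth measured by CellTiter-Glo luminescence after a minimum 48 h, 37 C compound exposure with 20 nM CPT in Tdp1-knockout DT40 cells stably expressing hTDP1, seeded 400/well; qHTS titration format.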
TGFb SMAD3 inh – inhibitors of TGF-b signaling; HepG2 CAGA-GFP TGF-b/SMAD3 reporter, GFP fluorescence, 18 h; TGF-beta stimulated, 500 pg/mL final; Potency, µM (titrated, usually from 46.1 µM), for the others: at the top dose activity, negative = inhibition, most hits filed as inhibitors; 1.2% of 410,000 active; further: potency means the concentration at half of the fitted maximal effect; on the % scale 0 is the no-effect control and ±100 the full control effect; nearly all actives have a fitted effect of over 65% in size
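Inhibition of TGF-beta-driven CAGA-GFP reporter expression in HEPG2 cells is measured by cellular GFP fluorescence after 18 h stimulation with 500 pg/mL recombinant TGF-beta in 1% FBS medium at 37 degrees C.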
DT40 TDP1 no CPT – qHTS for Inhibitors of human tyrosyl-DNA phosphodiesterase 1 (TDP1): qHTS in cells in absence of CPT; DT40 Tdp1-/- hTDP1 cells, no CPT, ATP luminescence, 48 h; Potency, µM (series often up to 46.2 µM), for the others: at the top dose activity change, negative = growth inhibition, actives largely listed as inhibitors; 15% of 420,000 active; further: potency means the concentration at half of the fitted maximal effect; on the % scale 0 is the no-effect control and ±100 the full control effect; nearly all actives have a fitted effect of over 55% in size
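Growth of hTDP1-complemented DT40 Tdp1-knockout cells is measured by ATP luminescence after at least 48 hr compound exposure at 37 °C, with DMSO substituting for the 20 nM CPT used in the parallel screen.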
S-ASM inh – blocks human secretory acid sphingomyelinase; P17405; placental ASM, HMU-PC fluorogenic substrate, 60 min; Potency, µM (top dose mostly 57.5 µM), inactives show at the top dose activity change, negative = inhibition, hits mostly inhibitors; 0.006% of 340,000 active; AID 504937; further: potency means the concentration at half of the fitted maximal effect
Target sequence (P17405 47-631 limits assumed): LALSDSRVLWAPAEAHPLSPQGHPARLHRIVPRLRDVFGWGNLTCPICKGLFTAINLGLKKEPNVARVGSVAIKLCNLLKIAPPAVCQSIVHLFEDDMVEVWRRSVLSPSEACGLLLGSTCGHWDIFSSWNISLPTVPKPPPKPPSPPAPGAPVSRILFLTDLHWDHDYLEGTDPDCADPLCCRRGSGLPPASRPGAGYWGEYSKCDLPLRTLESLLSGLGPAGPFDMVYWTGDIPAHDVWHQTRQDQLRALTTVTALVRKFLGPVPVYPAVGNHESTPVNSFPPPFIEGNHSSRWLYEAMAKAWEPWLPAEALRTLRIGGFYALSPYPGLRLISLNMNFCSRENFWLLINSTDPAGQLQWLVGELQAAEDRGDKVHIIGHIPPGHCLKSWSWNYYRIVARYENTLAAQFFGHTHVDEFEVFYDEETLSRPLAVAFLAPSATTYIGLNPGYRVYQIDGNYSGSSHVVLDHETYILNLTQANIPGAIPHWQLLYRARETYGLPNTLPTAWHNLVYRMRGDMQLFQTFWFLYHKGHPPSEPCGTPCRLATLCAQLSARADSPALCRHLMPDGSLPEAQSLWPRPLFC
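Fluorogenic HMU-PC substrate (9 uM final) is turned over by placental ASM in 60 min at 37 C after a 10 min compound preincubation. Reaction ended by alkaline stop (pH 10), with fluorescence read at 386/447 nm.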
IL-1B inflam inh – inflammasome signaling inhibition, IL-1 beta readout; 4.7% of 360,000 active; activity change, % at 57.5 µM; THP-1 LPS/ATP IL-1B secretion, AlphaLISA, 16 h; hits give low values; in the data active means activity change below about -50%; inconclusive means mostly about -30% to -49%; further: on the % scale 0 is the no-effect control and ±100 the full control effect
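Secreted IL-1B measured by AlphaLISA bead assay after 16 h compound exposure of THP-1 cells; compounds (final up to 57.5 uM) added 1 h before LPS (250 ng/mL) and ATP (1.25 mM) stimulation; lower signal means less secretion.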
* = called active by the depositor; ? = inconclusive; · = not tested or not shown; [ ] = dose if it differs, or a comment. Rows were chosen to be rich in hits. Some 19% of all compounds tested hit in one or more screens of this group. Unless noted, the call rests on the fitted dose curve; in most records, active means well fitted curve in the direction sought with a large enough effect; inconclusive means small, poorly fitted or top-dose-only effect, or another doubt; inactive means no such curve, though single readings can be large; an effect the other way counts as inactive or inconclusive.

SMILES | HepG2 tox | TDP1 cell CPT | TGFb SMAD3 inh | DT40 TDP1 no CPT | S-ASM inh | IL-1B inflam inh
Cc1ccc(NC(=O)c2c(C)noc2C)cc1S(=O)(=O)N1CCOCC1 | 12% | -23% | -7% | -4% | 1% | 27
CCN(CC(=O)Nc1ccc([N+](=O)[O-])cc1OC)CC(=O)NC(C)(C)C | -19% | -22% | 17% | ? | -5% | 17
O=C(CN1C(=O)C(c2ccc(F)cc2)=NC12CCCC2)Nc1ccc(F)cc1 | 1% | 8.2µM* | -3% | 5.8µM* | -4% | -20
CC(=O)N1c2ccc(S(=O)(=O)NCC3CCC(C(=O)Nc4cccc(C)c4)CC3)cc2CC1C (configuration not stated) | -14% | 16µM* | -13% | 15µM* | · | ·
CCOC(=O)/C(C#N)=C/c1c(Oc2cccc(C)c2)nc2c(C)cccn2c1=O | -1% | ? | -2% | -17% | 7% | 11
COc1ccc(CCN2C(=O)CN(C3CCC(C)CC3)C(=O)C2c2ccc(OC(C)C)c(OC)c2)cc1OC (configuration not stated) | -24% | 16µM* | 0% | ? | · | ·
CC(C)c1ccc(NC(=O)C2Cc3c(-c4cccc(F)c4)ccnc3O2)cc1 (configuration not stated) | -21% | 16µM* | -27% | 9.2µM* | · | -67*
COc1ccccc1N1CCN(CC(C)N(C(=O)C2CCCCC2)c2ccccn2)CC1 (configuration not stated) | -22% | -23% | -26% | ? | 3% | 8
CNC(=O)c1ccc(Nc2nnc(-c3ccc(O)cc3)c3ccccc23)cc1 | -6% | -22% | -16% | ? | 56% | -8
CCn1c(-c2ccccc2F)nc2cc(NC(C)=O)cc(C(=O)NC(c3ccccn3)C(F)(F)F)c21 (configuration not stated) | · | -4%[9.04 µM] | · | ? | · | ·
O=C(O)c1cc2n(n1)C(C(F)(F)F)CC(c1ccco1)N2 (configuration not stated) | -23% | 6% | -9% | 1% | 0% | 17
C=CCNC(=O)C12CCC(C)(C(=O)[C@H]1Br)C2(C)C (some centres not stated) | 26% | 36% | 0% | 0% | 3% | 15
O=C1CN(C(=O)c2c(F)cccc2Cl)C(c2ccc(F)cc2)c2cc(Br)ccc2N1 (configuration not stated) | -30% | ? | 0% | ? | · | ·
Cc1ccc2nc(CN3CCN(C(=O)Nc4cccc(C)c4C)CC3)oc2c1 | -12% | ? | ? | -4% | · | ·
O=C(CCNC(=O)c1ccc([N+](=O)[O-])cc1)Nc1ccc(S(=O)(=O)N2CCOCC2)cc1 | 5% | -11% | 12% | -18% | 4% | 3
O=c1c2ccccc2nc2n1C(CSCc1ccc(Cl)cc1Cl)CS2 (configuration not stated) | -14% | 9.2µM* | -5% | 6.5µM* | -6% | ?
CC(C)Oc1ccc(C(=O)Nc2nc3c(s2)CC(C(C)(C)C)CC3)cc1 (configuration not stated) | -44% | 16µM* | -6% | 13µM* | · | ·
COc1ccccc1NC(=O)C(=O)NCC(c1cccnc1)N1CCc2ccccc2C1 (configuration not stated) | -13% | ? | ? | ? | · | ·
Cc1cccc(C(=O)N2CCCCC2CCN2CCCCC2)c1 (configuration not stated) | 2% | 3% | -14% | 2% | · | ·
COC(=O)[C@@]12C[C@@H](CC(=O)NCc3ccccc3)C(=O)N(CCc3ccc(OC)c(OC)c3)C1=CCC(C)(C)C2 | · | 13µM* | · | 13µM* | · | -28
CCOc1cc(/C=N/Nc2nc(-c3cccs3)c(NC(C)=O)s2)ccc1O | 7% | -3% | -22% | 13µM* | 2% | -60*
CC(NC(=O)c1ccco1)c1nnc2n1CCN(Cc1ccc(N3CCCC3)cc1)CC2 (configuration not stated) | · | -4%[9.04 µM] | · | -18% | · | ·
O=C(NCc1ccco1)c1c2c(nc3ccccc13)CCC2 | 9% | 15µM* | 0% | 21µM* | 54% | -2
CC(=O)N(c1ccccc1Cl)S(=O)(=O)c1ccc(Cl)cc1 | 6% | 11% | 0% | -28% | 0% | -17
Cc1oc2c(c1C(=O)c1ccccc1)C(=O)C(=O)c1ccccc1-2 | 4.5µM* | 1.2µM* | ? | 1.8µM* | -14% | -88*
SMILES | HepG2 tox | TDP1 cell CPT | TGFb SMAD3 inh | DT40 TDP1 no CPT | S-ASM inh | IL-1B inflam inh
O=c1ccnc2n1COCS2 | 22% | 7% | 24% | -4% | 4% | 2
Cc1ccc(Oc2nc3c(C)cccn3c(=O)c2/C=C(\C#N)C(N)=O)cc1 | 1% | ? | 2% | 13µM* | 84% | ?
Cc1ccc(N(CC(=O)N2CCN(c3cc(C)ccc3C)CC2)S(=O)(=O)c2c(C)nn(C)c2C)cc1 | -77% | 21µM* | ? | 16µM* | · | ·
COc1ccsc1C(=O)N1CCN(Cc2ccc3c(c2)OCO3)CC1 | -37% | -10% | 10% | -22% | 3% | 0
Cn1nc(-c2ccccc2F)c2cc(C(=O)NCc3cccc(Cl)c3)sc21 | -10% | 15µM* | -41% | ? | · | ·
Cc1ccccc1NC(=O)CSc1nnc(-c2cccs2)o1 | 15% | -5% | 0% | -10% | · | ·
CC1(C(=O)NS(=O)(=O)c2cccc(Cl)c2)CCN1C(=O)C1(c2ccccc2)CC1 (configuration not stated) | 10% | -19% | 3% | -2% | · | 28
Cc1ccc2nc(-c3ccc(NS(=O)(=O)c4c(C)n(C)c(=O)n(C)c4=O)cc3)sc2c1 | -30% | ? | ? | ? | 80% | -19
CCc1nc2c(OCc3ccc(OC(F)F)cc3)cccn2c1N(C)C(=O)c1cccs1 | -2% | 21µM* | -13% | 16µM* | · | -14
CN(C)C(=O)CCc1ccc2c3c([nH]c2c1)[C@]1(CCC2CCCC2)[C@@H](C(=O)N2CCOCC2)C[C@H](CC(=O)NCC24CC5CC(CC(C5)C2)C4)C(=O)N1CC3 | 2% | ? | 2% | 23µM* | -6% | -27
O=S(=O)(Cc1cc(NCc2ccccc2)nc(-c2ccncc2)n1)c1ccccc1 | -29% | 6% | ? | -24% | -2% | 55
